Measured values published in PubChem BioAssay.
Calls of active or inactive are those of the source.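 Rule for the calls, unless noted: active = fluorescence slope higher than the sample average by over 3 SD (cut at about -0.22 in these data, passing the limit was not always enough); inactive = the rest.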

What was measured:
[1] = inhibitors of TNFa-induced NFkB p65 translocation, primary screen, imaging, HUVEC, MLSMR starter and 10KST1 sets (AID 438;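 active = inhibition above 20% together with a positive visual image hit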;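 note: compound added about 3h40 before a 20 min TNFalpha stimulation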;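 for inhibition: signal is the nuclear over cytoplasmic p65 intensity ratio per well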); details: HUVEC TNFa-induced p65 nuclear translocation; cell count: measured here: nuclei count (cytotoxicity indicator), at 2.08 µM; inhibition: at 2 µM, stronger effect = higher value, 0% TNFa-plus-vehicle, 100% no-TNFa wells
[2] = inhibitors of mutant huntingtin aggregation, primary screen, imaging, exon1htt(103Q)mCFP cells, high-content imaging (AID 483;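 active = visual image review flags a hit and inhibition of aggregation exceeds 20%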;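 note: compound exposure lasted 3 days before fixation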;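 for nuclei count: percent of the per-plate median nuclei count of sample wells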); details: exon1htt(103Q)mCFP cell line, aggregate imaging, at 2 µM; inhibition of aggregation: stronger effect = higher value; nuclei count: measured here: cell count, toxicity
[3] = inhibitors of E-selectin induction by TNFa, primary screen, imaging, HUVEC, immunofluorescence, MLSMR starter and 10KST1 sets (AID 487;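 active = visually confirmed hit in the image check and inhibition above 20%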;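 for inhibition: signal is fraction of cell area covered by stained E-selectin grains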;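 for nuclei count: 100% = median nuclei count of all wells on the same plate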); details: HUVEC TNFalpha-induced E-selectin immunofluorescence imaging, at 2 µM; inhibition: stronger effect = higher value; nuclei count: measured here: cell number, toxicity
[4] = molecular target: Voltage-gated potassium channel subunit beta-2 (Rattus norvegicus) (UniProt P62483); test: KvBeta enzyme negative modulators, primary screen, biochemical, NADPH fluorescence (AID 622); details: recombinant KvBeta, 4-cyanobenzaldehyde reduction, at 10 µM, stronger effect = higher value;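 note: slope of raw intensity against log time taken from 70 to 1610 s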
[5] = molecular target: Voltage-gated potassium channel subunit beta-2 (Rattus norvegicus) (UniProt P62483); test: KvBeta positive modulators, primary screen, biochemical, NADPH fluorescence (AID 623;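 active = NADPH fluorescence slope more negative than the mean of all samples by about 3 SD, 99.7% confidence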;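 note: fluorescence intensity change per second fitted from 20 to 320 s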); details: Recombinant KvBeta, NADPH fluorescence decrease slope, 10 min; at 10 µM; stronger effect = lower value
[6] = molecular target: Alpha-2C adrenergic receptor (Homo sapiens) (UniProt P18825); test: modulators of alpha2C/GIRK thallium flux, primary screen, cell-based, HEK293 alpha2C/GIRK1/2 (AID 624;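 active = fluorescence slope after compound addition differing from the mean of all screened samples at 99.7% confidence, in either direction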;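 note: slope of fluorescence ratio to pre-addition baseline per second over 15 to 24 s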); details: thallium flux BTC fluorescence, at 10 µM, actives lie on both sides
[7] = inhibitors of Sendai virus-induced IRF3 signaling, primary screen, TLR/RLR signaling modifier project, cell-based, Sendai virus stimulus, luciferase, 10K MLSCN set (AID 602276;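 active = inhibition at or above 50% at 10 µM; inactive = inhibition below 50%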;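 note: firefly luciferase from ISG56 promoter only with Renilla not read in this screen; 0% = Sendai virus plus DMSO and 100% = medium plus DMSO without virus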); details: HEK293 RL24 IRF3 luciferase reporter, at 10 µM, stronger effect = higher value
[8] = inhibitors of poly I:C-induced TLR3 signaling, primary screen, cell-based, poly I:C stimulus, luciferase, 10K MLSCN set (AID 602277;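 active = inhibition of the reporter signal at or above 50%; inactive = inhibition below 50%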); details: HEK293-TLR3 RL24 IRF3 luciferase reporter, at 10 µM, stronger effect = higher value

Voltage-gated potassium channel subunit beta-2 (Rattus norvegicus), sequence (P62483 whole entry, looked up): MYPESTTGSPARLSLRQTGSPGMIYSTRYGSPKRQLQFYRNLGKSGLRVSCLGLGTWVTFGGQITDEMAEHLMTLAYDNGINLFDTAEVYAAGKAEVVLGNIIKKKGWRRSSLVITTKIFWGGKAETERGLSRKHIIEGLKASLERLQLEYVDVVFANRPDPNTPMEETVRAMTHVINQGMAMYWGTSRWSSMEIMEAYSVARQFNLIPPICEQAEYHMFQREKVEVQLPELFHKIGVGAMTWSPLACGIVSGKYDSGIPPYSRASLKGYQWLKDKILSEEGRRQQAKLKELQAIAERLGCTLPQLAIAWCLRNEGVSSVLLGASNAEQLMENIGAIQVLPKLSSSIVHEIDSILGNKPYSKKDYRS
Alpha-2C adrenergic receptor (Homo sapiens), sequence (P18825 whole entry, looked up): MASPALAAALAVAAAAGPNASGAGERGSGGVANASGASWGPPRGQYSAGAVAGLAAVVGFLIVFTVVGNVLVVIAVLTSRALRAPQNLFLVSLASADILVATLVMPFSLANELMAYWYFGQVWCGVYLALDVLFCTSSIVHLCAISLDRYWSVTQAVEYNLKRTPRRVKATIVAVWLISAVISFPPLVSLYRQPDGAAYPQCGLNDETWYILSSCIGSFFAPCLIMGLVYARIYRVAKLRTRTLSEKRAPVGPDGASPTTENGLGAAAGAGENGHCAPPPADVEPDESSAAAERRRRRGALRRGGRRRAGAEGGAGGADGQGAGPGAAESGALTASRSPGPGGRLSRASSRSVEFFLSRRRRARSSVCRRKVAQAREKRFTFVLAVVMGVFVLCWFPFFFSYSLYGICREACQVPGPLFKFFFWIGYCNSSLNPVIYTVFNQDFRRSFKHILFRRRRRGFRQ

| Compound | cell count [1] | inhibition [1] | inhibition of aggregation [2] | nuclei count [2] [%] | inhibition [3] | nuclei count [3] [%] | fluorescence slope [4] | NADPH fluorescence slope [5] | slope [6] | inhibition [7] | inhibition [8] |
| --- | --- | --- | --- | --- | --- | --- | --- | --- | --- | --- | --- |
| Cc1cc(NC(c2cccnc2)c2c(C)[nH]c3ccccc23)no1 (stereo not given) | 514 | 2.5% (inactive) | 7.6% (inactive) | 112 | -105% (inactive) | 135 | -0.596 (inactive) | -4.4e-05 (inactive) | 0.00254 (inactive) | 17.8% (inactive) | 28.6% (inactive) |
| CNc1ccc(C(O)(C(F)(F)F)C(F)(F)F)cc1C(O)(C(F)(F)F)C(F)(F)F | 667 | 3.3% (inactive) | -7.5% (inactive) | 103 | 3.3% (inactive) | 92.8 | -0.616 (inactive) | -4.4e-05 (inactive) | 0.00297 (inactive) | 12.6% (inactive) | 18.9% (inactive) |
| CC(=O)Nc1cccc(NC(=O)CSc2nn3c(=O)c(C)nnc3s2)c1 | 577 | 5.2% (inactive) | 9.9% (inactive) | 97.9 | -0.3% (inactive) | 95.8 | -0.454 (inactive) | -5.9e-05 (inactive) | 0.00534 (inactive) | 2.45% (inactive) | 20.4% (inactive) |
| O=C(Nc1ccc(SC(F)F)cc1)c1ccc2nccnc2c1 | 823 | -1.3% (inactive) | 14.5% (inactive) | 101 | 55.1% (active) | 95 | -0.39 (inactive) | 2e-05 (inactive) | 0.00714 (inactive) | -15% (inactive) | -139% (inactive) |
| Cc1noc(C)c1C(=O)N1CCN(C(=O)c2sc3cc(Cl)ccc3c2Cl)CC1 | 600 | -5.4% (inactive) | 0.7% (inactive) | 111 | -78.2% (inactive) | 100 | -0.328 (inactive) | -6.4e-05 (inactive) | 0.00474 (inactive) | 8.91% (inactive) | 9.68% (inactive) |
| O=C(N1CCN(c2ccccc2F)CC1)C12CC3CC(CC(C3)C1)C2 | 242 | 3.4% (inactive) | -2.5% (inactive) | 99.4 | 17.9% (inactive) | 95 | -0.387 (inactive) | 2.5e-05 (inactive) | 0.00709 (inactive) | 7.35% (inactive) | 14.4% (inactive) |
| CCSc1ccccc1C(=O)NCc1ccc(S(N)(=O)=O)cc1 | 327 | 1.1% (inactive) | -5.9% (inactive) | 104 | -78.4% (inactive) | 120 | -0.435 (inactive) | -4.5e-05 (inactive) | 0.00523 (inactive) | 18.1% (inactive) | 16.5% (inactive) |
| COc1ccc(-c2noc(COc3ccc(Cl)c(C)c3)n2)cc1 | 553 | 11.9% (inactive) | -13.5% (inactive) | 103 | -14% (inactive) | 94.1 | -0.527 (inactive) | -4.1e-05 (inactive) | 0.00784 (inactive) | 7.55% (inactive) | 20.3% (inactive) |
| CCOc1ccc2nc(Nc3nc4c(c(=O)[nH]3)CCC4)nc(C)c2c1 | 612 | 0.8% (inactive) | -12.1% (inactive) | 112 | -9.2% (inactive) | 110 | -0.429 (inactive) | -5.3e-05 (inactive) | 0.00628 (inactive) | -19.8% (inactive) | -83.1% (inactive) |
| COc1ccc(-c2c3c(=O)n(C)c(=O)n(C)c3cn2-c2cccc(OC)c2)cc1 | 430 | 5.2% (inactive) | 5.3% (inactive) | 110 | -50.3% (inactive) | 99.9 | -0.605 (inactive) | 6.5e-06 (inactive) | 0.00638 (inactive) | -0.838% (inactive) | 0.686% (inactive) |
